# From PubChem BioAssay
# This is one part of a sample in which hits are shown more often than they occur.
# LmPK inhibitor – LmPK (Leishmania mexicana) enzyme inhibition. purified LmPK, Kinase-Glo ATP luminescence, 1 h. Potency, µM (titrated, usually from 57.5 µM), for the others: at the highest dose activity change, negative = inhibition, hits mostly inhibitors. 290,000 tested, 0.37% active; also: potency is read from the fitted curve at half-maximal effect; % is scaled to controls: 0 for no effect and ±100 for the full control effect
#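 0.1 nM LmPK, 0.5 mM PEP, 0.1 mM ADP; 50 mM imidazole pH 7.2, 7 mM MgCl2, 50 mM KCl; 1 h RT. Kinase-Glo luminescence readout, normalized to no-enzyme (full inhibition) and uninhibited wells.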
# Sm TGR inh – inhibitors of Schistosoma mansoni thioredoxin glutathione reductase | Q962Y6 | purified TGR, DTNB reduction, TNB absorbance 405 nm | Potency, µM (series often up to 114 µM), for inactives: at the highest dose activity change, negative = inhibition, hits mostly inhibitors | 360,000 tested, 3% active; also: potency is read from the fitted curve at half-maximal effect; % is scaled to controls: 0 for no effect and ±100 for the full control effect; nearly all actives have a fitted effect of over 60% in size
#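 First, TGR (20 nM dispensed) and NADPH were mixed with compound. Second, a 15 min room-temperature incubation followed. Third, further NADPH and then DTNB were added to start the reaction. Finally, TNB absorbance was monitored kinetically.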
# CHX counter – counter-screen hit for Shiga toxin inhibitors, cycloheximide. cell reporter, cycloheximide protein synthesis inhibition counterscreen. AID 2314. max response, %. 300,000 tested, 12% active; in the data active = max response mostly above about 13%, no sharp cut-off; inactive = mostly below about 14%; also: read at 38.3 µM for the half of the compounds with a filed dose; 0% is about no effect
# TbPYK inhibitor – inhibitors of Trypanosoma brucei pyruvate kinase; 410,000 tested, 0.12% active; Q57TT1; Potency, µM (highest dose often 76.8 µM), for the others: top-dose activity, negative = inhibition, actives largely listed as inhibitors; TbPYK enzyme, Kinase-Glo Plus ATP luminescence, 45 min; also: potency is read from the fitted curve at half-maximal effect; % is scaled to controls: 0 for no effect and ±100 for the full control effect; nearly all actives have a fitted effect of over 50% in size
#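 Screened from lowest to highest concentration, compounds were pinned into TbPYK/substrate mixtures, and ADP (130 uM final) was added. Plates sat at room temperature for 45 min prior to Kinase-Glo Plus detection by luminescence.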
# FBPA Giardia inh – blocks Giardia fructose-bisphosphate aldolase activity | Potency, µM (doses to about 59.6 µM), for the others: at the highest dose activity, negative = inhibition, most hits filed as inhibitors | AID 2451 | purified Giardia FBPA | 290,000 tested, 0.71% active | A8B2U2; also: potency is read from the fitted curve at half-maximal effect; % is scaled to controls: 0 for no effect and ±100 for the full control effect; nearly all actives have a fitted effect of over 55% in size
# Target sequence (A8B2U2 whole entry, looked up): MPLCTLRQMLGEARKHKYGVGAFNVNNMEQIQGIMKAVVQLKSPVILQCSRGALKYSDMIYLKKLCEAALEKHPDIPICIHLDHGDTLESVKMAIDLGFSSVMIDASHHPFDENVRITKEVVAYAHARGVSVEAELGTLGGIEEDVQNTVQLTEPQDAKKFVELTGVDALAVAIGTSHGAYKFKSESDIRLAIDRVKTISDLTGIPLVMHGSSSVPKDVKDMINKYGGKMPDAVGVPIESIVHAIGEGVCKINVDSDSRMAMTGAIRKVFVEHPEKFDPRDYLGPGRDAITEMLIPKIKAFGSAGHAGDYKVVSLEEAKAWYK
#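 40 nM FBPA preincubated 10 min at RT with compound (up to 57.5 uM final), then substrate plus GAPDH/TPI/NAD/arsenate coupling and diaphorase/resazurin added. Fluorescence read after 20 min at RT, 525/598 nm.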
# Shiga toxin inh – inhibitors of Shiga toxin in Vero cells; Vero cells, Shiga toxin protein synthesis inhibition reporter; inhibition, % at 38.7 µM; AID 2315; 290,000 tested, 9.2% active; in the data active = inhibition mostly above about 28%, no sharp cut-off; inactive = mostly below about 43%; also: 0% is about no effect
# * = called active by the depositor; ? = inconclusive; . = no result shown; + = active, no number; [ ] = remark or other dose. Unless noted, calls follow the shape of the dose curve; as a rule, active = well fitted curve in the direction sought with a large enough effect; inconclusive = small, poorly fitted or top-dose-only effect, or another doubt; inactive = no such curve, though single readings can be large; an effect the other way counts as inactive or inconclusive.
SMILES,LmPK inhibitor,Sm TGR inh,CHX counter,TbPYK inhibitor,FBPA Giardia inh,Shiga toxin inh
Cc1ccc(/C=N/n2c(C)nc3ccccc3c2=O)o1,-2%,-31%,5,0%,-5%,1
COc1cccc(OC)c1C(=O)Nc1nc2c(s1)CCc1ccccc1-2,.,-4%,.,3%,.,.
CCCNC(=O)OC[C@@H]1O[C@H](CCO/N=C\C[C@H]2C=C[C@H](OC(C)=O)[C@@H](COC(C)=O)O2)C=C[C@@H]1Oc1ccc(OC)cc1,.,.,.,.,1%[12.9 µM],.
Cc1ccnc(NC(=S)NC(=O)c2cncc(Br)c2)c1,-1%,-11%,25*,-5%,?,6
COc1ccc(NC(=O)C2CC(=O)N(Cc3ccco3)C2)cc1Cl (stereo not drawn),.,?,.,0%,.,.
Cn1c(-c2ccc(F)cc2)cnc1SCC(=O)N1CCCCC1,6%,-5%[11.4 µM],33*,-14%,0%,38
CCN1C(=O)C(=Cc2ccc(C)s2)C(=O)N(CC)C1=S,0%,0%,21,?,-11%,44*
O=C(NCc1nc2ccccc2[nH]1)C1CCCCC1,-2%,.,8,7%,5%,11
CCN(CC)CCOC(=O)c1ccc(NC(=O)c2nn(-c3ccc(C)cc3)c(=O)c3c2c2ccccc2n3C)cc1,.,-13%,.,3%,.,.
CCOC(=O)Cc1csc(NC(=O)c2cccc(Cl)c2)n1,.,.,.,-7%,.,.
CCOC(=O)C1CCCN(Cc2cc(OC)c(O)c(OC)c2)C1 (stereo not drawn),-5%,16µM*,-3,-14%,-25%,-7
COc1cc(/C=C2\SC(=S)N(NC(=O)c3ccc(O)cc3)C2=O)ccc1O,0%,?,7,-22%,-2%,8
Cc1ccc2nc3c(cc(C(=O)NCC4CCCO4)c(=N)n3C(C)C)c(=O)n2c1 (stereo not drawn),.,-1%,.,2%,.,.
Brc1ccccc1OCCCn1cnc2ccccc21,0%,-11%,35*,-3%,-12%,52
C=C(C)CNC(=O)c1ccc(OC2CCN(S(=O)(=O)N(C)C)CC2)cc1,-2%,-22%,20*,14%,-2%,11
C=CC[C@]12CCc3ccccc3C1N(c1ccc(C(=O)OCC)cc1)C2=O (stereo partly drawn),.,37%,.,2%,.,.
CCCCN1C(=O)C(CC(=O)NC2CCCC2)CC(C(=O)N2CCOCC2)=C1C (stereo not drawn),.,.,.,10%,.,.
CC(=O)Nc1ccc(S(=O)(=O)Nc2nc3ccc(C)cc3s2)cc1,-1%,1%,-4,-5%,1%,-7
Cc1ccc(C(=O)NC2CCCCCC2)cc1N1CCCC1=O,-2%,2%,23*,1%,9%,14
CCOC(=O)C(=O)N1CCC(C(=O)OCC)CC1,1%,1%,28*,3%,-3%,29
COc1ccc(NC(=O)C2Cc3cccc(OC)c3O/C2=N\O)cc1 (stereo not drawn),2%,5%,-2,0%,11%,2
O=C(OC(C(=O)NCc1cccs1)c1ccccc1Cl)c1ccco1 (stereo not drawn),9%,45µM*,0,-21%,-5%,-11
COc1cccc(NC(=O)c2cc3ccccc3o/c2=N\O)c1,-11%,14%,19*,-7%,7%,.
CCCn1nnc(NC(=O)c2cccnc2Cl)n1,1%,3%,-4,1%,2%,-1
COc1cc(F)c(S(=O)(=O)N2CCN(S(=O)(=O)c3ccc4c(c3)OCCO4)CC2)c(F)c1,.,.,-7,.,.,-5
SMILES,LmPK inhibitor,Sm TGR inh,CHX counter,TbPYK inhibitor,FBPA Giardia inh,Shiga toxin inh
O=C(CC(c1ccccc1)c1ccccc1)Nc1ccc2c(c1)OCCO2,-1%,11%,16,1%,.,49
CCOc1ccc(-c2nc(SCC(=O)NC3CCCC3)c(-c3ccccc3)[nH]2)cc1OC,.,8%,.,-2%,.,.
CN(Cc1ccc(F)cc1)C(=O)c1cc(COc2ccc(-n3cncn3)cc2)on1,7%,-1%,10,4%,.,-7
NC(=O)c1ccsc1NC(=O)c1cc(=O)c2ccccc2o1,-1%,-14%,44*,4%,0%,38
CCN1CCc2c(sc(NC(=O)c3ccc4ccccc4c3)c2C(N)=O)C1,-1%,3%,20*,.,.,28
CC(O)CN(CCN(CC(C)O)CC(C)O)CC(C)O (stereo not drawn),.,.,.,-8%,.,.
CCS(=O)(=O)N1Cc2ccccc2CC1C(=O)Nc1nc2ccccc2s1 (stereo not drawn),-3%,2%,43*,-2%,-3%,+
O=C(Oc1ccc[nH]c1=O)c1ccccc1,.,.,.,-17%,.,.
CC(=O)NCc1ccc(C(=O)CSc2nnc(C3CC3)n2C2CC2)cc1,.,-22%,.,-1%,.,.
O=C(Nc1ccc(Br)cc1)c1ccc(F)c(S(=O)(=O)NC2CCCCCC2)c1,.,5%,5,-4%,.,10
CCOC(=O)[C@]12CCCC=C1N(Cc1ccc(Cl)cc1Cl)C(=O)[C@H](CC(=O)NCC13CC4CC(CC(C4)C1)C3)C2,.,.,.,-1%,.,.
Cc1ncoc1C(=O)Nc1cccc(Cl)c1C,-3%,-17%,16*,-1%,7%,15
N#CC(C#N)=C1C=CC=CN1/C(=C\c1ccco1)C(=O)c1ccc(-c2ccccc2)cc1,-1%,?,11,-7%,-4%,-10
COc1ccc(CNC(=O)Cn2nnc(-c3ccc(NC(=O)C4CCCCC4)cc3)n2)cc1,2%,1%,21*,3%,4%,23
Cc1ccc(/C=N/Nc2ncnc3nc[nH]c23)cc1,-27%,5%,38*,-3%,-12%,147*
CC1=C(C(=O)O)N2C(=O)[C@@H](NC(=O)[C@H](N)C3=CCC=CC3)[C@H]2SC1,.,.,.,0%,.,.
CN(C)/C=N/C1=C(C#N)C(c2cccs2)c2ccc3ccccc3c2O1 (stereo not drawn),2%,-23%,47*,2%,?,66*
Oc1cc2c(cc1O)C1c3ccc(O)c(O)c3OCC1(O)C2 (stereo not drawn),?,0.71µM*,-1,10µM*,6.3µM*,-15
CC[C@H](C)[C@H](NC(=O)[C@H](Cc1ccc(O)cc1)NC(=O)[C@H](Cc1cnc[nH]1)NC(=O)[C@H](CCCNC(=N)N)NC(=O)[C@H](CC(C)C)NC(=O)[C@H](C)NC(=O)[C@H](CO)NC(=O)[C@H](Cc1ccc(O)cc1)NC(=O)[C@H](Cc1ccc(O)cc1)NC(=O)[C@H](CCCNC(=N)N)NC(=O)[C@H](C)NC(=O)[C@H](CC(C)C)NC(=O)[C@H](CC(=O)O)NC(=O)[C@H](CCC(=O)O)NC(=O)[C@H](C)NC(=O)[C@@H]1CCCN1C(=O)[C@H](C)NC(=O)[C@H](CC(=O)O)NC(=O)[C@H](CCC(=O)O)NC(=O)CNC(=O)[C@@H]1CCCN1C(=O)[C@H](CC(N)=O)NC(=O)[C@H](CC(=O)O)NC(=O)[C@@H]1CCCN1C(=O)[C@H](CCCCN)NC(=O)[C@H](CO)NC(=O)[C@@H]1CCCN1C(=O)[C@@H](N)Cc1ccc(O)cc1)C(=O)N[C@@H](CC(N)=O)C(=O)N[C@@H](CC(C)C)C(=O)N[C@@H](CC(C)C)C(=O)N[C@H](C(=O)N[C@@H](CCCNC(=N)N)C(=O)N1CCC[C@H]1C(=O)N[C@@H](CCCNC(=N)N)C(=O)N[C@@H](Cc1ccc(O)cc1)C(N)=O)[C@@H](C)O,.,.,41,.,2%,14
Cc1cc(C(=O)CSc2nncs2)c(C)n1Cc1ccco1,1%,-25%,38*,1%,-16%,109*
COCCNC(=O)CCC1CCN(Cc2cccc(-c3ccc(C)o3)c2)CC1,4%,40µM*,-2,-6%,1%,2
Cc1nnc(N/N=C/c2ccccc2O)n1N,-1%,0%,17*,0%,7.1µM*,31*
O=C1C=C(N2CCOCC2)CCC1,.,.,.,-1%,.,.
CCOC(=O)C1=C(C)n2c(s/c(=C3\C(=O)Nc4ccccc43)c2=O)=NC1c1ccc(OC)cc1 (stereo not drawn),-11%,25µM*,-3,-28%,-3%,-5
CCC(C)NC(=O)N1c2ccccc2Sc2ccccc21 (stereo not drawn),4%,-1%,2,-4%,1%,-2
CC(C)c1ccc(NC(=O)C2CC3CCC2C3)cc1 (stereo not drawn),-1%,7%,53*,-5%,-13%,86*
